Source: PubChem BioAssay AID1159580 (chemical genetic matrix, 2015)
Several values for one entry are separate records, joined by “and”; a condition that tells them apart may be missing. Equal values may be shown once. Among all 5,500 compounds or so, about 2,000 (36%) were called active. Roughly 18% stayed inconclusive and do not appear here. No stated cut-off is given here; in the data, active means normalized growth mostly below about 0.91 (no sharp cut-off); inconclusive means no clear call, values can overlap the other calls; inactive means mostly above about 0.92. This is one part of the list.

Experiment: chemical genetic growth profiling, strain panel (AID 1159580);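 further: tested at 20 µM; growth read once vehicle control cultures reached saturation at 30 °C; 1 = growth at the plate median or of vehicle wells; lower values mean less growth of the strain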
Settings: S. cerevisiae deletion strains, growth OD

Measured: normalized growth

C[C@@H]1C(=O)OC2[C@H](O)C34[C@@H]5OC(=O)[C@@]3(O[C@@H]3OC(=O)[C@H](O)[C@@]34[C@H](C(C)(C)C)[C@H]5O)[C@]21O (stereo partly drawn)
inactive: locus YAL013W, strain DEP1, active compounds read low 0.998 | locus YAL021C, strain ccr4, active compounds read low 0.952 | locus YAL026C, strain drs2, active compounds read low 0.978 | locus YAL030W, strain snc1, active compounds read low 0.973 | locus YBL061C, strain skt5, active compounds read low 0.975 | locus YBR009C, strain hhf1, active compounds read low 0.959 | locus YBR021W, strain FUR4, active compounds read low 0.983 | locus YBR023C, strain chs3, active compounds read low 0.986 | locus YBR171W, strain sec66, active compounds read low 0.974 | locus YBR229C, strain ROT2, active compounds read low 1 | locus YBR231C, strain swc5, active compounds read low 0.976 | locus YBR279W, strain paf1, active compounds read low 0.98 | locus YCL011C, strain gbp2, active compounds read low 0.972 | locus YCL016C, strain dcc1, active compounds read low 0.975 | locus YCL029C, strain bik1, active compounds read low 1.02 | locus YCL061C, strain MRC1, active compounds read low 0.96 | locus YCL069W, strain vba3, active compounds read low 0.976 | locus YCR088W, strain abp1, active compounds read low 0.983 | locus YDL005C, strain med2, active compounds read low 0.964 | locus YDL035C, strain GPR1, active compounds read low 1 | locus YDL040C, strain nat1, active compounds read low 0.975 | locus YDL074C, strain BRE1, active compounds read low 0.999 | locus YDL101C, strain DUN1, active compounds read low 1.01 | locus YDL134C, strain PPH21, active compounds read low 0.999 | locus YDL185W, strain tfp1, active compounds read low 1.02 | locus YDL192W, strain arf1, active compounds read low 1.01 | locus YDR001C, strain nth1, active compounds read low 0.973 | locus YDR069C, strain doa4, active compounds read low 0.983 | locus YDR101C, strain arx1, active compounds read low 1.01 | locus YDR137W, strain rgp1, active compounds read low 0.935 | locus YDR159W, strain sac3, active compounds read low 0.946 | locus YDR162C, strain NBP2, active compounds read low 0.987 | locus YDR195W, strain ref2 0.942 | locus YDR297W, strain sur2, active compounds read low 0.97 | locus YDR318W, strain mcm21, active compounds read low 1.01 | locus YDR334W, strain swr1, active compounds read low 0.976 | locus YDR335W, strain msn5, active compounds read low 0.965 | locus YDR388W, active compounds read low 1.01 | locus YDR392W, strain spt3, active compounds read low 0.949 | locus YDR502C, strain sam2, active compounds read low 1.03 | locus YEL003W, strain gim4, active compounds read low 0.961 | locus YEL037C, strain rad23, active compounds read low 0.976 | locus YEL061C, strain CIN8 (second series), active compounds read low 0.965 | locus YEL061C, strain CIN8, active compounds read low 0.992 | locus YER015W, strain faa2, active compounds read low 0.989 | locus YER016W, strain bim1, active compounds read low 0.975 | locus YER110C, active compounds read low 1.01 | locus YER111C, strain swi4, active compounds read low 0.964 | locus YER155C, strain BEM2 (second series), active compounds read low 1.02 | locus YER155C, strain BEM2, active compounds read low 1 | locus YER167W, strain BCK2, active compounds read low 0.996 | locus YFR010W, strain ubp6, active compounds read low 0.985 | locus YGL078C, strain dbp3, active compounds read low 1.01 | locus YGL086W, strain mad1, active compounds read low 1.03 | locus YGL167C, strain pmr1, active compounds read low 0.972 | locus YGL173C, strain kem1, active compounds read low 0.953 | locus YGL227W, strain vid30, active compounds read low 0.955 | locus YGL240W, strain doc1, active compounds read low 0.981 | locus YGL248W, strain PDE1, active compounds read low 1.01 | locus YGL253W, strain hxk2, active compounds read low 0.974 | locus YGR078C, strain PAC10, active compounds read low 1 | locus YGR135W, strain pre9, active compounds read low 1.02 | locus YGR252W, strain gcn5, active compounds read low 1.01 | locus YHR013C, strain ard1, active compounds read low 0.957 | locus YHR027C, strain rpn1, active compounds read low 0.987 | locus YHR030C, strain SLT2, active compounds read low 1 and 1.05 | locus YHR079C, strain IRE1 (second series), active compounds read low 1.02 | locus YHR079C, strain IRE1, active compounds read low 1.03 | locus YHR094C, strain hxt1, active compounds read low 1.01 | locus YHR129C, strain ARP1, active compounds read low 1 | locus YHR142W, strain chs7, active compounds read low 0.956 | locus YHR200W, strain rpn10, active compounds read low 1.01 | locus YIL066C, strain RNR3, active compounds read low 1 | locus YIL073C, strain SPO22, active compounds read low 1.06 | locus YIL125W, strain kgd1, active compounds read low 1.01 | locus YIR030C, strain dcg1, active compounds read low 1.02 | locus YJL092W, strain hpr5, active compounds read low 0.975 | locus YJL095W, strain BCK1 (second series), active compounds read low 0.955 | locus YJL095W, strain BCK1, active compounds read low 0.992 and 1.03 | locus YJL115W, strain asf1, active compounds read low 0.956 | locus YJL129C, strain trk1, active compounds read low 0.974 | locus YJL134W, strain LCB3, active compounds read low 1 | locus YJL154C, strain vps35, active compounds read low 0.977 | locus YJL164C, strain tpk1, active compounds read low 0.969 | locus YJL166W, strain qcr8, active compounds read low 0.992 | locus YJL168C, strain set2, active compounds read low 1.01 | locus YJL187C, strain SWE1 (second series), active compounds read low 1.01 | locus YJR043C, strain POL32, active compounds read low 0.994
